Experiment [1] in a line: HepG2 liver cancer cell viability effects, profiling panel, resazurin fluorescence, 24 h, PK04 Diversity Set (AID 1172). To be noted: higher = more signal. For orientation: Alamar Blue is a resazurin reagent that responds to reducing activity.
The nature of experiment [2]: basal S. cerevisiae growth modulation, no modifier, primary screen, OD600, strain BY4716, 24 h, basal condition (AID 1173). To be noted: OD600, 24 h, higher = more signal, called active from +8 up or from −8 down.
Experiment [3] can be described thus: MM1S myeloma cell viability, profiling panel, resazurin fluorescence, basal, 24 h, PK04 Diversity Set (AID 1174).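 Further: MM1S multiple myeloma cell line.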 To be noted: higher = more signal, called active from +8 up or from −8 down.
Experiment [4] addresses Dihydroorotate dehydrogenase (quinone), mitochondrial (Plasmodium falciparum (isolate 3D7)) (UniProt Q08210). Briefly: PfDHODH enzyme inhibitors, primary screen, biochemical, C-terminal His tag, absorbance 600 nm (AID 1175).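 Further: recombinant parasite enzyme with a five histidine tag at its C terminus.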 To be noted: DCIP absorbance 600 nm, higher = more signal, called active from +8 up or from −8 down.
The nature of experiment [5]: P. aeruginosa biofilm formation inhibitors, primary screen, strain PAO1, LB-PBS medium, absorbance 600 nm (AID 1176). To be noted: P. aeruginosa PAO1 growth/biofilm, A600, 12 h; higher = more signal.
Experiment [6] is described as follows: S. cerevisiae RM11-1a growth modifiers, primary screen, strain RM11-1a, OD600, basal, 24 h (AID 1177).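 Further: cultures grown under basal conditions with no added stressor.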 To be noted: OD600, 24 h, higher = more signal, called active from +8 up or from −8 down.
The nature of experiment [7]: E. coli acrAB mutant growth effects, primary screen, E. coli filamentation inducers, strain DRC39, OD650, 24 h (AID 1178).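 Further: growth measured as culture turbidity by optical density at 650 nm.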 To be noted: higher = more signal, called active from +8 up or from −8 down.
Experiment [8] in a line: E. coli acrAB mutant growth effects, primary screen, E. coli filamentation inducers, strain DRC39, OD650, 48 h (AID 1179).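 Further: screen aims at cell division blockers that make cells filament.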 To be noted: E. coli DRC39 delta-acrAB growth, higher = more signal, called active from +8 up or from −8 down.
Experiment [9] can be described thus: RPMI8226 myeloma cell viability, profiling panel, resazurin fluorescence, basal, 24 h, PK04 Diversity Set (AID 1180).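 Further: RPMI8826 multiple myeloma cell line at 5000 cells per well.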 To be noted: higher = more signal.
Experiment [10] deals with E3 ubiquitin-protein ligase XIAP (Homo sapiens) (UniProt P98170). The experiment in a line: XIAP binders, primary screen, biophysical, small-molecule microarray, fluorescence 635 nm (AID 1181).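 Further: score merges 667 nm emission and signal to noise over triplicate slides.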 To be noted: small-molecule microarray binding, higher = more signal.
In experiment [11] the test system is XIP peptide (Xip251-270) binding. Briefly: small-molecule binders of XIP peptide, primary screen, biochemical, small-molecule microarray, fluorescence 635/667 nm, 0.1 µg/mL protein (AID 1182). To be noted: fluorescent protein binding, 635 nm, higher = more signal, called active from +8 up or from −8 down.
For experiment [12], the system named is XIP peptide (Xip251-270). Briefly: small-molecule binders of XIP peptide, primary screen, biochemical, small-molecule microarray, fluorescence 635/667 nm, 0.5 µg/mL protein (AID 1183). To be noted: small-molecule microarray binding, fluorescence 635 nm; higher = more signal.
The nature of experiment [13]: Plasmodium falciparum growth inhibition, primary screen, strain 3D7, DAPI fluorescence, 100 nL (AID 1184).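 Further: parasites grown inside human red blood cells in medium with human serum.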 To be noted: P. falciparum 3D7 growth, 3 d, higher = more signal.
In experiment [14] the target is Homeobox protein Hox-A13 (Mus musculus) (UniProt Q62424). The experiment in a line: inhibitors of HoxA13-DNA binding, primary screen, biochemical, fluorescence polarization, labeled oligonucleotide (AID 1185). To be noted: 15 min, higher = more signal, called active from +8 up or from −8 down. (In general: Polarisation of emitted light reports the rotation of a fluorescent probe.)

Experiment [15] in a line: inhibitors of hydroxyurea-induced Chk1 phosphorylation, primary screen, imaging, HeLa, phospho-Chk1 antibody, percent positive cells (AID 1186). To be noted: hydroxyurea-induced phospho-Chk1 immunofluorescence imaging, higher = more signal.
Experiment [16] in a line: inhibitors of hydroxyurea-induced Chk1 phosphorylation, primary screen, imaging, HeLa, phospho-Chk1 nuclear intensity (AID 1187). To be noted: hydroxyurea-induced phospho-Chk1 immunofluorescence imaging, higher = more signal.

Z-score and composite z-score data for ten compounds are collected here from PubChem BioAssay.

Calls of active or inactive are those of the source. Unless noted, how the calls were made is not given here.

Chain of E3 ubiquitin-protein ligase XIAP (Homo sapiens) (P98170 whole entry, looked up): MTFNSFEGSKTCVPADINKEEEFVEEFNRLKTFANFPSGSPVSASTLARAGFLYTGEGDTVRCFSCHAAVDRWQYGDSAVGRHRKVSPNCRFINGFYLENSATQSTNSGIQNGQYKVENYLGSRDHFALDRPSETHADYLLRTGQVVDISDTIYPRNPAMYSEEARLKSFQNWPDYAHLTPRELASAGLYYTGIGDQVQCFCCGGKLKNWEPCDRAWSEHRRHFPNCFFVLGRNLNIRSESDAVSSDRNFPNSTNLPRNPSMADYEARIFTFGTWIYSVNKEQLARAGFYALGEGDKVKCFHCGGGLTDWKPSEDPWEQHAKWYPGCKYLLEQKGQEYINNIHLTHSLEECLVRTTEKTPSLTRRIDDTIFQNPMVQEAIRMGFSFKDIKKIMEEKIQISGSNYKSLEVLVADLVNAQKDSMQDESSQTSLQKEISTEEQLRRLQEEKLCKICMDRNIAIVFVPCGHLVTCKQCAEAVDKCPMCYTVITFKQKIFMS
Chain of Dihydroorotate dehydrogenase (quinone), mitochondrial (Plasmodium falciparum (isolate 3D7)) (Q08210 whole entry, looked up): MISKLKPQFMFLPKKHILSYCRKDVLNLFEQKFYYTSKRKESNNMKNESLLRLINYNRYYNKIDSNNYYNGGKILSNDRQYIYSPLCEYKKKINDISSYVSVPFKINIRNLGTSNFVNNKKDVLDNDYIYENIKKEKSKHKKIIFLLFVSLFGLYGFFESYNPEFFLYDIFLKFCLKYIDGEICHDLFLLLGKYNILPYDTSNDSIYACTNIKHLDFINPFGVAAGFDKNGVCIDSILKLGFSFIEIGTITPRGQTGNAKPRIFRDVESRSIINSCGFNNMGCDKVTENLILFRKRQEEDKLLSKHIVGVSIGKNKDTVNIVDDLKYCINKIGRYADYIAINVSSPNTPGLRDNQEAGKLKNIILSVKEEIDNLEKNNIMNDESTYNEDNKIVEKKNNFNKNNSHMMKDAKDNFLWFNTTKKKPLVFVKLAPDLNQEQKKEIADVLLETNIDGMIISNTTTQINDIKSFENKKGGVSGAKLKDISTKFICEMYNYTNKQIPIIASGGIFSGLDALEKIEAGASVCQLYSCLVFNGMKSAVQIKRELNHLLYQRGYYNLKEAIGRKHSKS
Chain of Homeobox protein Hox-A13 (Mus musculus) (Q62424 whole entry, looked up): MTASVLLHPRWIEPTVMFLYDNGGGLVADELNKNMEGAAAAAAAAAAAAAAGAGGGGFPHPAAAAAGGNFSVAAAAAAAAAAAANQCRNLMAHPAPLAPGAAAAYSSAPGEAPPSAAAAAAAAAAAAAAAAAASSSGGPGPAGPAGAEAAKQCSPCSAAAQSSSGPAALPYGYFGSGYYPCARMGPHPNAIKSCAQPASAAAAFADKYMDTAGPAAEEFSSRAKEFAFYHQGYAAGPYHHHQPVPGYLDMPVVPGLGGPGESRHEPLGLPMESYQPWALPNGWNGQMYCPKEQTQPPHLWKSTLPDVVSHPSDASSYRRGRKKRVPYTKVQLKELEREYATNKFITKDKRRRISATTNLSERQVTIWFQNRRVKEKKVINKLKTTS

Turning to `COc1cc2c(cc1O)C(c1ccc(CN3CCCC3)cc1)N(Cc1sc3ccccc3c1Cl)CC2` (stereo not given), the z-score in [1] was -0.307; in [2] it was -1.82 (inactive); in [3], -0.527 (inactive); in experiment [5], 0.0619 (inactive); in [6], 0.953 (inactive); in experiment [7] it was 1.23 (inactive). The z-score is 0.25 (inactive) in experiment [8]; -1.05 in experiment [9]; -1.58 in experiment [13]; -5.24 (inactive) in experiment [14]; 0.356 (inactive) in [15]; 0.653 (inactive) in [16]. The composite z-score in experiment [4] is -2.82 (inactive); in experiment [10], 0.0815; in experiment [11], 0.656 (inactive); in experiment [12], 0.879.
Turning to `COCC1=C([C@H](O)CCc2ccccc2)[C@H](CO)[C@@H]2C(=O)N(Cc3ccccc3)C(=O)[C@@H]2C1`, the z-score in [1] was -0.062; in experiment [2], -1.55 (inactive); in [3], 0.0871 (inactive); in experiment [5], -0.295 (inactive); in experiment [6], 0.723 (inactive); in [7], 1.09 (inactive). For the same compound, the z-score is 0.738 (inactive) in [8]; 0.449 in experiment [9]; -0.54 in experiment [13]; -5.17 (inactive) in experiment [14]; -0.955 (inactive) in experiment [15]; -0.946 (inactive) in experiment [16]. Moreover, the composite z-score in [4] was -1.91 (inactive); in experiment [10] it was -0.031; in experiment [11], -0.0534 (inactive); in [12], 0.155.
As for `O=C1c2ccccc2[C@@]2(Cc3ccccc3N(Cc3ccccc3)C2=O)[C@H](c2ccc(CO)cc2)N1Cc1ccccc1C(F)(F)F`, the z-score is -0.897 in experiment [1]; -0.614 (inactive) in experiment [2]; -1.28 (inactive) in [3]; 0.127 (inactive) in experiment [5]; 0.349 (inactive) in experiment [6]; 0.225 (inactive) in experiment [7]. Further, the z-score is 0.429 (inactive) in [8]; -0.59 in experiment [9]; -0.275 in [13]; -2.79 (inactive) in experiment [14]; -0.21 (inactive) in experiment [15]; -0.154 (inactive) in experiment [16]. The composite z-score in experiment [4] was -4.41 (inactive); in experiment [10] it was -0.148; in experiment [11] it was 3.2 (inactive); in experiment [12], 0.878.
On to `C=C(C(=O)CC[C@@H](OC(=O)c1cccnc1)c1ccc(CO)o1)C(C)C`, for which the z-score is 0.158 in experiment [1]; -0.708 (inactive) in experiment [2]; 0.285 (inactive) in experiment [3]; 0.437 (inactive) in experiment [5]; 0.113 (inactive) in experiment [6]; -0.391 (inactive) in experiment [7]. Besides, the z-score in [8] was -0.562 (inactive); in [9], 0.594; in experiment [13] it was -0.188; in experiment [14], -4.55 (inactive); in experiment [15], 0.647 (inactive); in experiment [16], 0.501 (inactive). The composite z-score in [4] is -0.0661 (inactive); in experiment [10], 0.396; in experiment [11] it was -0.239 (inactive); in experiment [12], 0.249.
As to `O=C1C2C=CC(C(O)c3ccc(B(O)O)cc3)N(Nc3ccc([N+](=O)[O-])cc3)C2C(=O)N1c1ccccc1` (stereo not given), the z-score in [1] is 0.0107; in experiment [2], -17.3 (active); in experiment [3], -0.307 (inactive); in experiment [5] it was 0.188 (inactive); in experiment [6], -22.9 (active); in [7] it was -1.01 (inactive). The z-score is -0.657 (inactive) in [8]; -0.423 in experiment [9]; 1.18 in experiment [13]; -1.63 (inactive) in experiment [14]; -0.169 (inactive) in experiment [15]; -0.219 (inactive) in experiment [16]. Moreover, the composite z-score is -3.05 (inactive) in experiment [4], 0.0823 in [10], 0.432 (inactive) in [11] and 0.208 in [12].
For `[N-]=[N+]=NCc1ccccc1[C@H]1OC(c2ccc(OCCCO)cc2)=N[C@@]1(Cc1ccccc1)C(=O)NCC(O)CO` (stereo not given in full), the z-score in experiment [1] is 1.59; in experiment [2], -0.366 (inactive); in [3], -0.327 (inactive); in experiment [5], 2.25 (inactive); in experiment [6], -0.405 (inactive); in experiment [7], -0.329 (inactive). Moreover, the z-score was -0.279 (inactive) in experiment [8]; -0.435 in [9]; -2.48 in experiment [13]; -3.47 (inactive) in experiment [14]; 0.105 (inactive) in [15]; 0.231 (inactive) in experiment [16]. The composite z-score in experiment [4] is -0.313 (inactive); in [10], 0.459; in experiment [11], 0.701 (inactive); in experiment [12], 0.306.
As to `COC(=O)[C@@]1(Cc2ccc(OC)cc2)[C@H]2c3cc(C(=O)N4CCCC4)n(CCN4CCOCC4)c3C[C@H]2CN1C(=O)c1ccccc1`, the z-score in experiment [1] was 0.142; in experiment [2], 0.642 (inactive); in experiment [3] it was -0.0281 (inactive); in experiment [5], 0.231 (inactive); in experiment [6], 0.48 (inactive); in experiment [7], 0.0378 (inactive). For the same compound, the z-score in experiment [8] is 0.484 (inactive); in experiment [9] it was 0.639; in experiment [13] it was -1.17; in [14], -5.18 (inactive); in experiment [15], 0.778 (inactive); in [16], 0.485 (inactive). Moreover, the composite z-score in [4] was -1.33 (inactive); in [10] it was 0.0305; in experiment [11], 1.11 (inactive); in [12], 0.0956.
Take `CC(C)(C)OC(=O)CC[C@]1(C(=O)NCC(O)CO)N=C(c2ccc(OCCCO)cc2)O[C@H]1c1ccccc1CN=[N+]=[N-]` (stereo not given in full): the z-score in experiment [1] is -0.206; in [2], -0.694 (inactive); in experiment [3], -0.918 (inactive); in experiment [5] it was 1.65 (inactive); in [6], -0.591 (inactive); in experiment [7], -0.185 (inactive). Further, the z-score in experiment [8] was -0.659 (inactive); in experiment [9], -0.483; in experiment [13], -0.121; in [14] it was -5.33 (inactive); in [15], -0.029 (inactive); in experiment [16], 0.402 (inactive). Moreover, the composite z-score in experiment [4] is -0.59 (inactive); in [10], 0.049; in experiment [11], 3.09 (inactive); in [12], 0.878.
Take `COCCOC(=O)N1C(=O)[C@@]2(c3cc(C#CC4(O)CCCCCC4)ccc31)[C@H](c1ccc(O)cc1)N1[C@H](c3ccccc3)[C@H](c3ccccc3)OC(=O)[C@H]1[C@@H]2C(=O)N1CCc2cc(OC)c(OC)cc2C1`: the z-score in experiment [1] is 2.14; in experiment [2], -0.169 (inactive); in experiment [3], 0.493 (inactive); in experiment [5] it was -0.0242 (inactive); in experiment [6], -0.592 (inactive); in [7] it was 0.351 (inactive). In addition, the z-score in experiment [8] is -0.8 (inactive); in experiment [9] it was 0.0494; in [13], 0.0635; in experiment [14], -0.954 (inactive); in experiment [15] it was -0.404 (inactive); in experiment [16] it was -0.466 (inactive). In addition, the composite z-score is -0.102 (inactive) in experiment [4], -0.313 in [10], -0.455 (inactive) in experiment [11] and 0.839 in experiment [12].
Consider `CN(C)CCCCNC(=O)[C@@H]1C[C@@H]2C(=O)N[C@@H](CCCCN)C(=O)N2[C@@H]1c1cccc(OCCO)c1`, for which the z-score in experiment [1] was 0.0914; in experiment [2], -0.191 (inactive); in [3], -0.332 (inactive); in experiment [5] it was 0.836 (inactive); in [6] it was -0.147 (inactive); in [7] it was -0.383 (inactive). In addition, the z-score is -1 (inactive) in [8]; -0.165 in [9]; -0.114 in [13]; -3.47 (inactive) in [14]; -0.833 (inactive) in experiment [15]; -0.838 (inactive) in experiment [16]. Besides, the composite z-score in experiment [4] was -0.318 (inactive); in [10], -0.32; in experiment [11] it was 0.388 (inactive); in [12], 0.566.
